Sfp inh = Sfp phosphopantetheinyl transferase inhibition | Q9F4F7 | Biochemical Sfp PPTase activity, qHTS | Potency, µM, inactives show largest response in the series, negative = inhibition, actives largely listed as inhibitors | 310,000 compounds, 3.5% hits | AID 1490;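 note: the enzyme is Sfp with the accession as filed and its product quenches rhodamine fluorescence; 0% = enzyme reaction without inhibitor and -100% = no enzyme wells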
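Step 1, compound plus 15 nM Sfp-PPTase, 15 min, room temperature. Step 2, add rhodamine-CoA (5 uM) and BHQ-2-YbbR (12.5 uM). Step 3, read 525/598 nm fluorescence at 0 and 30 min.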
Gal4-VP16 FLuc = inhibits Gal4-VP16 luciferase reporter, ROR gamma counter-screen | Drosophila S2 Gal4-VP16 UAS-luciferase, luminescence, 20 h | Potency, µM (titrated, usually from 53.6 µM), for inactives: top-dose activity, negative = inhibition, actives largely listed as inhibitors | 310,000 compounds, 3.5% hits | AID 2546;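 note: Gal4-VP16 expression switched on by copper sulfate through the metallothionein promoter; % is set by controls: 0 for no effect and ±100 for the full control effect; nearly all actives have a fitted effect of over 50% in size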
PINK1 expr mod = changes PINK1 expression; AID 624263; PINK1 immunofluorescence, high-content cytometry, 24 h; 410,000 compounds, 0.2% hits; Potency, µM (highest dose often 76.6 µM), for inactives: top-dose activation (PINK1 increase), most hits filed as activators; active = well fitted activation curve with a large enough effect; inconclusive = small, poorly fitted or top-dose-only effect; cell line not stated here; note: % of control where 0% means no effect; nearly all actives have a fitted effect of over 65% in size
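PINK1 protein, normally rapidly degraded, was detected by immunofluorescence after 24 hour compound treatment of a stable cell line. Titration data (5 concentrations) came from laser-scanning cytometry, with CCCP-treated wells as controls.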
ClpP mod = qHTS Assay for Activators of ClpP | purified B. subtilis ClpP, FRET peptide cleavage, 20 min | 340,000 compounds, 1.9% hits | ATP-dependent Clp protease proteolytic subunit (Bacillus subtilis (strain 168)), P80244 | Potency, µM (top dose mostly 57.5 µM), for the others: top-dose activity change, negative = active; active = well fitted falling curve with a large enough effect; inconclusive = small, poorly fitted or top-dose-only effect; inactive = no such curve, though single readings can be large or run the other way; note: the source files actives as falling curves though it sought activators and does not explain the sign; nearly all actives have a fitted effect of over 65% in size
Target sequence (P80244 whole entry, looked up): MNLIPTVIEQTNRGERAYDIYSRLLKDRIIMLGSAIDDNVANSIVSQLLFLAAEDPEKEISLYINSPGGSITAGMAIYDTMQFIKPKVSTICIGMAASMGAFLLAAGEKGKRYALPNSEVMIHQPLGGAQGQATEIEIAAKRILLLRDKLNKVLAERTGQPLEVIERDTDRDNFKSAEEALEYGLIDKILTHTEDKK
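Buffer: 100 mM Tris/HCl pH8, 100 mM KCl, 0.05% low protease BSA, 2.5% glycerol, 0.01% Tween-20. ClpP 10 microg/mL final; 20 min RT; delta FRET normalized to ADEP and DMSO controls.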
Epigenetic derep = derepresses silenced GFP reporter in murine cells; Potency, µM (titrated, usually from 53.9 µM), without a hit: at the top dose GFP activation, hits mostly activators; murine LDR cells, GFP reporter derepression, 30 h; 280,000 compounds, 0.2% hits; AID 1865; note: % of control where 0% means no effect; nearly all actives have a fitted effect of over 60% in size
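Derepression of a silenced CMV-GFP reporter in murine LDR cells is scored by enumerating GFP-positive cells with a laser-scanning microplate cytometer after 30 hours of treatment at 37 C.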
RORg inh = ROR gamma (mouse) transcription inhibition. P51450. Drosophila S2 Gal4-RORgamma UAS-luciferase reporter, 20 h. Potency, µM (series often up to 53.6 µM), inactives show at the top dose activity change, negative = inhibition, hits mostly inhibitors. 310,000 compounds, 5.4% hits. AID 2551; note: % is set by controls: 0 for no effect and ±100 for the full control effect; nearly all actives have a fitted effect of over 60% in size
Target sequence (P51450 whole entry, looked up, the tested form may be a part): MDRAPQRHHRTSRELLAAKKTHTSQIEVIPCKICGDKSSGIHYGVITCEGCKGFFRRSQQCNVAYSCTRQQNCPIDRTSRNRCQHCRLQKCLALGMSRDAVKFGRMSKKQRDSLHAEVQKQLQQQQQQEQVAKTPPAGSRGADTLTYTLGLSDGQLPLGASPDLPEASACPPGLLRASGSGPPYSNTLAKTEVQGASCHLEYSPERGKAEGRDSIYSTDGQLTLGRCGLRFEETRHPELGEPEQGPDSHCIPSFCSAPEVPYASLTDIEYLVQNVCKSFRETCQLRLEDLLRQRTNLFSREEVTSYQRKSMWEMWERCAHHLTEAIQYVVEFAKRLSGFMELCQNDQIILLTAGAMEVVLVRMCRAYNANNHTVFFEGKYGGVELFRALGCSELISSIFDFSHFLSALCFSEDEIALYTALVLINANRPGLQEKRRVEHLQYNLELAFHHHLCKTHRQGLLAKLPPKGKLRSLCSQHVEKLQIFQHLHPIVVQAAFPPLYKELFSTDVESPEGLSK
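Drosophila Schneider cells stably carrying a metallothionein-driven Gal4 DBD–ROR gamma fusion and a UAS-Photinus luciferase reporter were exposed to compound for 1 hr, then induced with copper sulfate (700 uM final) for 20 hr at ambient temperature before luminescence reading.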
The depositor's hits bear a star; [ ] = another dose, or the depositor's remark. An excerpt weighted towards active compounds, which were near 8.1% of everything screened. Unless noted, calls come from the whole dose curve; as a rule, active = well fitted curve in the direction sought with a large enough effect; inconclusive = small, poorly fitted or top-dose-only effect, or another doubt; inactive = no such curve, though single readings can be large; an effect the other way counts as inactive or inconclusive. Potency is the fitted concentration of half-maximal effect.

Screening CCOc1ccc(Nc2oc(-c3cccs3)nc2C#N)cc1 returned Sfp inh -14%, Gal4-VP16 FLuc -5%, PINK1 expr mod 8%[38.3 µM], ClpP mod 18µM*, Epigenetic derep -1% and RORg inh 9%.
O=C(NC(=S)Nn1cnnc1)c1ccccc1Br was read as Sfp inh 25µM*, Gal4-VP16 FLuc -4%, PINK1 expr mod 0%, ClpP mod 1%, Epigenetic derep -1% and RORg inh -32%.
For CC1C(C#N)=C(SCC(N)=O)NC2=C1C(=O)CC(C)(C)C2 (stereo not drawn) the results were Sfp inh -18%, Gal4-VP16 FLuc 6%, PINK1 expr mod 4%, Epigenetic derep 1% and RORg inh 2%.
`O=C(NN1C(=O)/C(=C/C=C/c2ccccc2)SC1=S)c1ccncc1` gave Sfp inh -29%, Gal4-VP16 FLuc -7%, PINK1 expr mod 1%, Epigenetic derep 5% and RORg inh -2%.
Screening O=C(NC(=S)Nc1ccccn1)c1ccco1 returned Sfp inh 56µM*, Gal4-VP16 FLuc inconclusive, PINK1 expr mod 1%, ClpP mod 2%, Epigenetic derep -1% and RORg inh 13µM*.
`O=C(NC(=S)N1CCN(c2ccc(F)cc2)CC1)c1cccs1` gave Sfp inh 2%, Gal4-VP16 FLuc 0.56µM*, PINK1 expr mod 1%, Epigenetic derep 4% and RORg inh 45µM*.
CCc1ccc(-c2nc(CN3CCC(C(=O)NCc4ccccc4OC)CC3)c(C)o2)cc1 was read as Sfp inh inconclusive, Gal4-VP16 FLuc 20µM*, ClpP mod -2%, Epigenetic derep 2% and RORg inh inconclusive.
For COc1cc(Cl)c(C)cc1NC(=O)c1nn(C)c2c1CSc1ccccc1-2 the results were PINK1 expr mod 3%, ClpP mod 1% and Epigenetic derep -2%.
Screening O=C(N/N=C/c1ccc[nH]1)c1ccc(COc2cccc3cccnc23)cc1 returned Sfp inh 6%, Gal4-VP16 FLuc 14µM*, PINK1 expr mod inconclusive, Epigenetic derep 1% and RORg inh 13µM*.
`Nc1nc(CCl)nc(Nc2cccc3ccccc23)n1` gave Sfp inh 13%, Gal4-VP16 FLuc 10µM*, PINK1 expr mod -2%, ClpP mod 3%, Epigenetic derep 0% and RORg inh 11µM*.
Screening Cc1cc(C=Nc2ccc(/C=C/c3ccnc4ccccc34)cc2)ccc1N(C)C returned PINK1 expr mod -1% and ClpP mod 0%.
`Cc1cccc[n+]1C1C(c2ccccc2)C(C#N)=C(C(=C=[N-])C#N)NC1(O)C1CC1` (stereo not drawn) gave Sfp inh 2%, Gal4-VP16 FLuc -3%, PINK1 expr mod -2%, ClpP mod -3%, Epigenetic derep 0% and RORg inh -3%.
`O=C1C=C(NCCO)C(=O)c2cnccc21` gave Sfp inh -1%, Gal4-VP16 FLuc 6.3µM*, Epigenetic derep 1% and RORg inh 3.5µM*.
Screening Fc1ccccc1-c1nc(N2CCN(c3cccc(Cl)c3)CC2)c2ccccc2n1 returned PINK1 expr mod 3%, ClpP mod 32µM* and Epigenetic derep -2%.
For COC(=O)C1CCN(Cc2ccc3c(c2)CN(C(=O)c2cc(C4CC4)on2)CCO3)CC1 the results were PINK1 expr mod 0%.
For CC(Nc1ncnc2sccc12)c1ccccc1 (stereo not drawn) the results were Sfp inh -1%, Gal4-VP16 FLuc 1.4µM*, PINK1 expr mod 0%, ClpP mod -2% and RORg inh inconclusive.
Screening CCCCn1nnnc1SCC(=O)Nc1sc2c(c1C#N)CCCC2 returned Sfp inh 11%, Gal4-VP16 FLuc 8%, PINK1 expr mod 4%, ClpP mod -2%, Epigenetic derep -1% and RORg inh inconclusive.
`O=C1C=C[C@@H](O)[C@H]2[C@@H]3C(=O)N(Cc4ccccc4)C(=O)[C@@H]3CC[C@H]12` gave Sfp inh -8%, Gal4-VP16 FLuc -3%[10 µM], Epigenetic derep 0%[10.1 µM] and RORg inh 2%[10 µM].
COc1cc(OC)c(NC(=O)N2CCc3c(sc4c3CCCC4)C2c2ccccc2)cc1Cl (stereo not drawn) was read as PINK1 expr mod 1%, ClpP mod -2% and Epigenetic derep -5%.
COCCCNC(=S)NC1CCCCC1 was read as Sfp inh 11%, Gal4-VP16 FLuc inconclusive, PINK1 expr mod 1%, ClpP mod 2%, Epigenetic derep 0% and RORg inh 11µM*.
Screening COc1cc(C2Nc3ccccc3C(=O)N2Cc2ccco2)cc(OC)c1OC (stereo not drawn) returned PINK1 expr mod -1% and ClpP mod 4%.
C=CCN(CC=C)C(=S)Nc1ccc2nsnc2c1 was read as Sfp inh 13µM*, Gal4-VP16 FLuc 6.3µM*, PINK1 expr mod 0%, ClpP mod -1%, Epigenetic derep 0% and RORg inh 3.5µM*.
`Cc1ccc(NC(=S)C2=C(O)c3sccc3N(C)S2(=O)=O)cc1` gave Sfp inh -28%, Gal4-VP16 FLuc 16µM*, PINK1 expr mod 0%, ClpP mod -1%, Epigenetic derep 5% and RORg inh 13µM*.
Screening C/C(=N\Nc1ccc2nncn2n1)c1ccco1 returned Sfp inh -4%, Gal4-VP16 FLuc 3%, PINK1 expr mod -1%, ClpP mod -2%, Epigenetic derep 0% and RORg inh -26%.
Brc1ccc(C2=CC(c3cccs3)n3ncnc3N2)cc1 (stereo not drawn) was read as Sfp inh 79µM*, Gal4-VP16 FLuc inconclusive, PINK1 expr mod 3%, ClpP mod 32µM*, Epigenetic derep 1% and RORg inh inconclusive.
Cc1ncc2c(c1CNC(=O)CN1CCCCC1)CCN(C(=O)c1ccc(F)cc1Cl)C2 was read as PINK1 expr mod 0%.
`CCC(=O)N1CCc2cc(S(=O)(=O)NCCC(=O)Nc3ccc(C)cc3C)ccc21` gave PINK1 expr mod 1%, ClpP mod -1% and Epigenetic derep 1%.
Screening O=c1cc(C(F)(F)F)[nH]c(=S)n1-c1ccccc1 returned Sfp inh 35µM*, Gal4-VP16 FLuc 3%, PINK1 expr mod -1%, ClpP mod -1% and RORg inh -25%.
